Data from PubChem BioAssay.
Activity calls are given as the source filed them. Unless noted, how the calls were made is not given here.

What was measured:
[1] = anti-His antibody binders, primary screen, artefact control for SMM control protein annotation, biochemical, small-molecule microarray, 635 nm fluorescence (AID 1128); settings: anti-His Alexa647 antibody binding, higher = more signal;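 further: score merges feature fluorescence with signal-to-noise for each printed compound spot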
[2] = test system: Human papillomavirus type 1a E7 protein (residues 1-88); experiment: HPV1a E7 small-molecule binders, primary screen, biochemical, small-molecule microarray, residues 1-88, 635 nm (AID 1129); settings: small-molecule microarray binding, fluorescence 635 nm; higher = more signal
[3] = target: Focal adhesion kinase 1 (Homo sapiens) (UniProt Q05397); experiment: small-molecule microarray binders of FAK, primary screen, biochemical, 635/667 nm fluorescence, BSA, DTT (AID 1130); settings: PTK2 binding, 635 nm fluorescence, higher = more signal;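 further: composite of spot emission at 667 nm and signal to noise over triplicate slides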
Chain of Focal adhesion kinase 1 (Homo sapiens) (Q05397 whole entry, looked up): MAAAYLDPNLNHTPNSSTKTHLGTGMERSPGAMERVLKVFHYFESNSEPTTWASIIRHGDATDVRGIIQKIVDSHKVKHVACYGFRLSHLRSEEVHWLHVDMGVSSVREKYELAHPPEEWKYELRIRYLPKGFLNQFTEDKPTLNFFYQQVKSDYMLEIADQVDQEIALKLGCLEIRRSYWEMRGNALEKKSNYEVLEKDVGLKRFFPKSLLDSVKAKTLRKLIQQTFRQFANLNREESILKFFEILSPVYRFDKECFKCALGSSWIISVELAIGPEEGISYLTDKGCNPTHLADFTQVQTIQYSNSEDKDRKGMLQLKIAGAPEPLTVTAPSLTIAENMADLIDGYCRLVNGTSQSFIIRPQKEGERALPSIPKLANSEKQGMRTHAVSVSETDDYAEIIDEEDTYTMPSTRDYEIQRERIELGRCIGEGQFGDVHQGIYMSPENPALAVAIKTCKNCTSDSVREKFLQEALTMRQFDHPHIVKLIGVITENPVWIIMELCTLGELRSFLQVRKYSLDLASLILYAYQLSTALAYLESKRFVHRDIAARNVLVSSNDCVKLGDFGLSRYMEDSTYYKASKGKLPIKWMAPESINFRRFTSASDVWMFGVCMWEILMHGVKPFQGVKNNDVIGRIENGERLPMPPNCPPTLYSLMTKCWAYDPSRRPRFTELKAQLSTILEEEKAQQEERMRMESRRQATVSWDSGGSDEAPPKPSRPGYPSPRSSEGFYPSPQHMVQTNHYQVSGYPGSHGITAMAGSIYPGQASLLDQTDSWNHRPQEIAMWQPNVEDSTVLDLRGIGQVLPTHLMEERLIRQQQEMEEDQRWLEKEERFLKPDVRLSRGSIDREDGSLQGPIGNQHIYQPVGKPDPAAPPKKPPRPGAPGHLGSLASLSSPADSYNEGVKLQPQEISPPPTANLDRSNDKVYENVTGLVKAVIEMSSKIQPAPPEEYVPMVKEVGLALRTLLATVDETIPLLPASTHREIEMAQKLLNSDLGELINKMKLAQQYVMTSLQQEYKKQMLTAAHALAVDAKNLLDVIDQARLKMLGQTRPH

[4] = test system: Fibrinogen (Alexa647-labelled); experiment: fibrinogen binders on compound microarrays, profiling panel, artefact control for SMM control-protein annotation, biochemical, small-molecule microarray, 635/667 nm fluorescence (AID 1131); settings: fibrinogen-A647 binding fluorescence, higher = more signal;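 further: z-score merges 667 nm fluorescence with per-spot signal-to-noise over triplicate slides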
[5] = target: Follistatin (Homo sapiens) (UniProt P19883); experiment: follistatin binders on small-molecule microarrays, primary screen, biochemical, small-molecule microarray, 635/667 nm fluorescence (AID 1132); settings: FST binding, 635 nm fluorescence, higher = more signal
Chain of Follistatin (Homo sapiens) (P19883 whole entry, looked up): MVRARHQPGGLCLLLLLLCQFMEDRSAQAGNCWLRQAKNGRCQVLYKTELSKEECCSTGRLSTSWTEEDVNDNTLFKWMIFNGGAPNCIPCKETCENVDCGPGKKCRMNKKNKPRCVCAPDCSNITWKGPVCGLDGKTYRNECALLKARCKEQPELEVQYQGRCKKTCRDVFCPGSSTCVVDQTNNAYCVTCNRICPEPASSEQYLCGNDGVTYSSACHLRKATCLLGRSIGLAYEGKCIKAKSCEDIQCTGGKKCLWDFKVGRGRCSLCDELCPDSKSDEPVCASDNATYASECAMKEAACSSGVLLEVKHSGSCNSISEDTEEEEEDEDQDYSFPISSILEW

[6] = target: Fibroblast growth factor 2 (Homo sapiens) (UniProt P09038); experiment: FGF2 binders on small-molecule microarrays, primary screen, biochemical, small-molecule microarray, 635/667 nm fluorescence (AID 1133); settings: small-molecule microarray binding, FGF2, fluorescence 635/667; higher = more signal
Chain of Fibroblast growth factor 2 (Homo sapiens) (P09038 whole entry, looked up): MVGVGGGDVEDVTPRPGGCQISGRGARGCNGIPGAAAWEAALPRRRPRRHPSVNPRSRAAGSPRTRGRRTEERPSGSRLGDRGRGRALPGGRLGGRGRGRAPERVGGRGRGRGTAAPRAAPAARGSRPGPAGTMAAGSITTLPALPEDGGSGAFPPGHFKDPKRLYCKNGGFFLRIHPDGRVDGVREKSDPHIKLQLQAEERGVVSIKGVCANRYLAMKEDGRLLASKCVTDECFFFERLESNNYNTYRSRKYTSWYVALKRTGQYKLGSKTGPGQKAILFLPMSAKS

[7] = mitochondrial membrane potential change in A549 cells, profiling panel, cell-based, JC-1 fluorescence, basal, 24 h, 100 nL (AID 1138); settings: higher = more signal;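 further: A549 lung adenocarcinoma cells under basal conditions with no added stimulus; test concentration not given here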
Lefty1 = Lefty1 binders on small-molecule microarrays, primary screen, biochemical, small-molecule microarray, 635/667 nm fluorescence (AID 1139); settings: small-molecule microarray binding, fluorescence 635/667; higher = more signal
[8] = test system: wheat germ agglutinin (Triticum aestivum), Alexa647-labelled; experiment: wheat germ agglutinin binders on compound microarrays, profiling panel, artefact control for SMM control-protein annotation, biochemical, small-molecule microarray, 635/667 nm fluorescence (AID 1140); settings: WGA-A647 binding, 635 nm fluorescence, higher = more signal;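 further: score merges 667 nm feature emission with signal to noise over triplicate slides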
[9] = target: Luciferin 4-monooxygenase (Photinus pyralis) (UniProt P08659); experiment: firefly luciferase enzyme inhibitors, primary screen, biochemical, luminescence, purified enzyme, 2006 set (AID 1141); settings: SteadyGlo luminescence, 30 min, higher = more signal, called active from +8 up or from −8 down;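 further: cell-free assay with purified firefly luciferase at 100 ng per well in PBS; test concentration not given here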
Chain of Luciferin 4-monooxygenase (Photinus pyralis) (P08659 whole entry, looked up): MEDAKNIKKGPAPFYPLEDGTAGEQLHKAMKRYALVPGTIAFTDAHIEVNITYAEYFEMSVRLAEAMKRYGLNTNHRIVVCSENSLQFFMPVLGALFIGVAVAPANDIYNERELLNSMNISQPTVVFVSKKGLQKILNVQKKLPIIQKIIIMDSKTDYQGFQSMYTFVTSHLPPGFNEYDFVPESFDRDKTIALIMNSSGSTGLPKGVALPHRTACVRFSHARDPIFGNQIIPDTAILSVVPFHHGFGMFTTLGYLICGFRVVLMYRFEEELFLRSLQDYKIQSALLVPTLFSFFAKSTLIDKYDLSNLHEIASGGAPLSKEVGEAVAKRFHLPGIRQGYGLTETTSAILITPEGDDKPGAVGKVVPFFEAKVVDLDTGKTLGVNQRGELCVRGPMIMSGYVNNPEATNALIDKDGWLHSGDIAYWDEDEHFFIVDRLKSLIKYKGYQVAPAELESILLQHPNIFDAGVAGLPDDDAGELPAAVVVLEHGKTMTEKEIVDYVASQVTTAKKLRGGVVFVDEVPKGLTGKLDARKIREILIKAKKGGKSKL

[10] = test system: Wnt5a (protein binding on small-molecule microarray); experiment: Wnt5a binders on small-molecule microarray, primary screen, biophysical, 635/667 nm fluorescence (AID 1142); settings: 635 nm fluorescence, higher = more signal;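 further: fluorescence read at 667 nm with signal to noise per printed feature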
[11] = cell viability in Huh7 cells, primary screen, cytotoxicity control for HCV replication inhibitor project, CellTiter-Glo luminescence, basal, 48 h (AID 1143); settings: Huh7 HCV replicon, higher = more signal, called active from +8 up or from −8 down;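 further: Huh7 hepatoma cells carrying a hepatitis C replication reporter with no stimulus; test concentration not given here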
[12] = P. aeruginosa biofilm formation inhibitors, primary screen, PAO1 strain, BacTiter-Glo luminescence, LB-PBS (AID 1144); settings: 12 h, higher = more signal
[13] = CREB reporter modulators without forskolin, primary screen, cell-based, PC12, CRE-LacZ reporter, unstimulated (AID 1145); settings: no forskolin, luminescence, 4.5 h, higher = more signal, called active from +8 up or from −8 down
[14] = CREB reporter modulators under forskolin, primary screen, cell-based, PC12, CRE-LacZ reporter, forskolin-stimulated (AID 1146); settings: luminescence, 4.5 h, higher = more signal, called active from +8 up or from −8 down;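 further: PC12 cells with 6xCRE LacZ reporter stimulated by forskolin 10 µM; beta-galactosidase reporter signal reflecting CREB driven transcription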
[15] = target: Streptavidin (Streptomyces avidinii) (UniProt P22629); experiment: streptavidin binders on small-molecule microarray, primary screen, artefact control for SMM compound annotation, biophysical, 635/667 nm fluorescence (AID 1147); settings: streptavidin binding, higher = more signal;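 further: signal reflects streptavidin binding to arrayed compounds as a control protein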
Chain of Streptavidin (Streptomyces avidinii) (P22629 whole entry, looked up): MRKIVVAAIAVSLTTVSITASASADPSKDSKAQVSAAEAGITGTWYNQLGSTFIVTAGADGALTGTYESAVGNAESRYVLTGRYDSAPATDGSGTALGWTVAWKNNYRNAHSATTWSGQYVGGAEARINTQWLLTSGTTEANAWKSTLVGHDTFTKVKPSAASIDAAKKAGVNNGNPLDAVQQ

[16] = small-molecule binders of probe aInhba, primary screen, biochemical, small-molecule microarray, 635/667 nm fluorescence (AID 1148); settings: higher = more signal;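 further: score merges 667nm spot fluorescence with signal-to-noise for antibody binding to printed compounds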
Torsin-1A (Homo sapiens) [17] = target: Torsin-1A (Homo sapiens) (UniProt O14656); experiment: torsin A binders from cell lysate, primary screen, small-molecule microarray, wild-type, 635/667 nm (AID 1149); settings: COS7 hTOR1A-WT lysate, 635 nm fluorescence, higher = more signal
Chain of Torsin-1A (Homo sapiens) (O14656 whole entry, looked up): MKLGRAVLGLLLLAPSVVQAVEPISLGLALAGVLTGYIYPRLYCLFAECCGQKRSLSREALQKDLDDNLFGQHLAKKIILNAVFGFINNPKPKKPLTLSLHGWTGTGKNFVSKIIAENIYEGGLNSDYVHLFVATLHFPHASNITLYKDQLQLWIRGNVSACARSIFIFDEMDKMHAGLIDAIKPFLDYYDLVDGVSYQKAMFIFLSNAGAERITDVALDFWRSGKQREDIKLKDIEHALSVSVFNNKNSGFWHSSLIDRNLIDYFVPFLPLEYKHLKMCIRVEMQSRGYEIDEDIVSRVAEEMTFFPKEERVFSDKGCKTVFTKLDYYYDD

Torsin-1A (Homo sapiens) [18] = target: Torsin-1A (Homo sapiens) (UniProt O14656); experiment: small-molecule binders of mutant TOR1A in lysate, primary screen, cell lysate, small-molecule microarray, COS7 lysate, 635/667 nm fluorescence (AID 1150); settings: COS7 hTOR1A mutant lysate, 635 nm fluorescence, higher = more signal;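 further: score pools 667 nm emission and signal to noise measuring lysate protein binding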
[19] = test system: Sonic hedgehog protein (Shh); experiment: small-molecule binders of Shh protein, primary screen, biochemical, small-molecule microarray, 635/667 nm fluorescence (AID 1151); settings: small-molecule microarray binding, 635 nm fluorescence; higher = more signal;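 further: Shh protein binding to compounds spotted on small-molecule microarray slides; score combines spot fluorescence intensity with signal-to-noise across triplicate slides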

Structure (SMILES) | composite z-score [1] | composite z-score [2] | composite z-score [3] | composite z-score [4] | composite z-score [5] | composite z-score [6] | z-score [7] | composite z-score (Lefty1) | composite z-score [8] | z-score [9] | composite z-score [10] | z-score [11] | z-score [12] | z-score [13] | z-score [14] | composite z-score [15] | composite z-score [16] | composite z-score (Torsin-1A (Homo sapiens) [17]) | composite z-score (Torsin-1A (Homo sapiens) [18]) | composite z-score [19]
CN1C(=O)C2C=CC(C(O)Cc3ccccc3)N(N(c3ccccc3)c3ccccc3)C2C1=O (stereo not given) | 0.548 | 1.17 | 0.293 | 0.331 | 0.307 | -0.622 | 0.54 | -0.0212 | 0.201 | -0.397 (inactive) | 0.0159 | 0.443 (inactive) | -0.597 (inactive) | 0.264 (inactive) | 0.6 (inactive) | 2.18 | 0.191 | 0.0867 | 0.25 | -0.572
CCOC(=O)C1=CC[C@@H](c2ccccc2C(F)(F)F)N(S(=O)(=O)c2ccc(C)cc2)C1 | 1.62 | 1.18 | 0.406 | 0.836 | 0.877 | 0.633 | 1.9 | -0.356 | 0.989 | 0.515 (inactive) | 0.658 | -5.24 (inactive) | -0.0874 (inactive) | 0.238 (inactive) | -0.596 (inactive) | 0.867 | 0.693 | -0.117 | 2.07 | 0.0555
CC(C)CCC[C@@H](C)[C@H]1CC[C@@]2(C)C3=C(CC[C@]12C)[C@@]1(C)CC[C@H](OC(=O)c2ccc(Br)cc2)C(C)(C)C1CC3 (stereo not given in full) | -0.242 | 0.595 | -0.172 | 0.487 | 0.485 | 0.508 | 0.367 | 0.573 | 0.538 | -1.28 (inactive) | 0.119 | -1.17 (inactive) | -0.784 (inactive) | 0.21 (inactive) | 0.168 (inactive) | 0.0916 | 0.054 | 0.276 | 0.409 | 0.384
COCC(=C=CC[C@H](O)c1ccc(OCCO)cc1)C[C@H](O)COCc1ccccc1 | 1.35 | 0.887 | 0.453 | 0.31 | 1.21 | 0.372 | 0.743 | 0.722 | 0.624 | -0.627 (inactive) | 0.122 | -1.66 (inactive) | -0.54 (inactive) | 0.611 (inactive) | -0.724 (inactive) | 0.249 | -0.0736 | 0.908 | 0.719 | 1.55
CCCC[C@@H]1C[C@H]1[C@@H](NC(=O)c1cccnc1)c1ccc(-c2ccccc2)cc1 | -0.238 | -0.647 | -0.14 | -2.12 | -1.17 | -2.03 | 0.475 | -0.815 | -0.166 | 0.0562 (inactive) | -0.995 | -2.72 (inactive) | -0.327 (inactive) | -0.372 (inactive) | 0.162 (inactive) | -1.02 | -0.251 | -2.78 | -1.29 | -0.822
O=C1c2ccccc2[C@](Cc2ccccc2I)(C(=O)NCc2ccccc2)[C@H](c2ccc(CO)cc2)N1C1CCCCC1 | 2.68 | 1.2 | 0.699 | 0.945 | 1.54 | 1.93 | -0.0853 | 1.42 | 1.04 | -0.0828 (inactive) | 0.52 | -4.84 (inactive) | -0.479 (inactive) | 0.0655 (inactive) | -0.183 (inactive) | 1.71 | 0.295 | 0.326 | 0.489 | 1.75
Cc1ccc(S[C@]2(C(=O)NCC(C)C)CC(=O)N(Cc3ccccc3Cl)[C@@H]2c2ccc(CO)cc2I)cc1 | 0.231 | 0.132 | -0.47 | 0.137 | -0.142 | -0.131 | -0.204 | -0.7 | 0.231 | 0.272 (inactive) | -0.296 | -0.521 (inactive) | -0.505 (inactive) | -0.904 (inactive) | 0.442 (inactive) | -0.942 | -0.176 | -0.276 | -0.682 | 0.196
CCCC=C(CCC)[C@@H](NP(=O)(c1ccccc1)c1ccccc1)c1ccc(C(F)(F)F)cc1 | 0.74 | 0.811 | 0.666 | 0.47 | -0.683 | -0.265 | 0.365 | 0.57 | 0.255 | 2.55 (inactive) | 0.71 | -0.407 (inactive) | 0.592 (inactive) | 0.0041 (inactive) | 0.0568 (inactive) | 0.0838 | -0.0833 | 0.316 | 0.0932 | -0.395
COCCOC(=O)N1C(=O)[C@@]2(c3cc(C#CCNC(N)=O)ccc31)[C@H](C(=O)N1CCCCCCC1)[C@H]1C(=O)O[C@H](c3ccccc3)[C@H](c3ccccc3)N1[C@@H]2c1ccc(O)cc1 | -0.269 | 1 | 0.478 | 0.391 | 1.4 | 1.24 | -0.606 | 0.742 | 0.128 | -0.352 (inactive) | 0.233 | -0.204 (inactive) | 0.942 (inactive) | -0.0526 (inactive) | -0.333 (inactive) | 0.399 | -0.101 | 0.266 | 0.216 | 1.12
C[n+]1ccc(CCCO)cc1 | -0.278 | -1.41 | -0.526 | -1.48 | 1.37 | 1.44 | -0.195 | 1.36 | -0.72 | 0.246 (inactive) | 0.749 | -0.0513 (inactive) | -0.601 (inactive) | 0.182 (inactive) | 0.58 (inactive) | -0.902 | 0.196 | -0.653 | -0.0965 | 2.16
CCCN1C(=O)[C@]2(Cc3ccccc3)N=C(c3ccc(OCCCO)cc3)O[C@@H]2c2ccccc21 | 1.9 | 1.22 | 0.0605 | 0.962 | 1.46 | 1.63 | 1.44 | 0.951 | 0.751 | -4.12 (inactive) | 1.19 | -5.27 (inactive) | -0.204 (inactive) | 1.04 (inactive) | -1.11 (inactive) | 0.501 | 0.872 | 0.317 | 0.773 | 1.84
COC(=O)[C@@]1(Cc2ccc(F)cc2)[C@H]2c3cc(C(=O)N4CCCC4)n(CCF)c3C[C@H]2CN1C(=O)c1ccccc1 | 2.82 | 1.2 | 1.67 | 0.642 | 0.088 | -0.299 | 0.0101 | -0.427 | 1.4 | 0.125 (inactive) | 1.5 | -2.28 (inactive) | -0.603 (inactive) | 0.952 (inactive) | 1.33 (inactive) | 1.99 | 1.66 | 0.103 | 1.07 | -0.462
